Screens from PubChem.
HCV inhibitor = inhibitors of hepatitis C virus infection; Huh7.5.1 HCVcc-Cre infection, luciferase reporter, 44 h; Potency, µM (doses to about 41.8 µM), for the others: at the top dose activity change, negative = inhibition, usual class: inhibitors; 3.4% of 340,000 active; AID 651820; note: potency is the fitted concentration of half-maximal effect; % is set by controls: 0 for no effect and ±100 for the full control effect
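Antiviral activity was scored by luciferase reporter output from cells infected with HCVcc-Cre (~0.5 moi) in presence of compound, 44 h infection period, cells seeded 1,000/well 4 h prior.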
Cycloheximide cs = counter-screen hit for Shiga toxin inhibitors, cycloheximide; cell reporter, cycloheximide protein synthesis inhibition counterscreen; 12% of 300,000 active; max response, %; AID 2314; in the data active = max response mostly above about 13%, no sharp cut-off; inactive = mostly below about 14%; note: read at 38.3 µM for the half of the compounds with a filed dose; 0% is about no effect
Shiga inhibitor = blocks Shiga toxin action in Vero cells. Vero cells, Shiga toxin protein synthesis inhibition reporter. inhibition, % at 38.7 µM. 9.2% of 290,000 active; in the data active = inhibition mostly above about 28%, no sharp cut-off; inactive = mostly below about 43%; note: 0% is about no effect
Pf growth 96h = inhibits malaria parasite growth, 96 h. P. falciparum luciferase reporter growth, 96 h. Potency, µM (doses to about 28.7 µM), without a hit: at the highest dose activity change, negative = inhibition, usual class: inhibitors. 6.9% of 320,000 active; note: potency is the fitted concentration of half-maximal effect; % is set by controls: 0 for no effect and ±100 for the full control effect
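Erythrocytes infected with luciferase-expressing P. falciparum were dispensed at 2% hematocrit and 0.05% parasitemia (final), then incubated with compounds 96 hours at 37 C in 5% CO2. Luminescence after detection reagent addition reported growth.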
Pf growth 48h = P. falciparum growth inhibition at 48 hours (one generation); 5.9% of 310,000 active; AID 504832; P. falciparum luciferase growth in erythrocytes, 48 h; Potency, µM (series often up to 28.7 µM), inactives show top-dose activity change, negative = inhibition, usual class: inhibitors; note: potency is the fitted concentration of half-maximal effect; % is set by controls: 0 for no effect and ±100 for the full control effect
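Cell-based growth assay: transgenic P. falciparum expressing firefly luciferase, cultured in red cells within RPMI 1640 containing 0.5% w/v Albumax, 24 mM bicarbonate and gentamycin. A drop in luciferase activity indicates inhibition.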
AMA1-RON2 inh = inhibitors of Plasmodium falciparum AMA1-RON2 interaction | AID 720542 | 0.2% of 360,000 active | AlphaScreen AMA1-biotinylated RON2 peptide binding | Potency, µM (top dose mostly 58.2 µM), for inactives: at the top dose activity change, negative = inhibition, usual class: inhibitors;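 note: potency is the fitted concentration of half-maximal effect; 0% = vehicle wells and -100% = peptide control; nearly all actives have a fitted effect of over 45% in size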
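AMA1 (3D7) with his tag at 25 nM final met compounds first, then biotinylated RON2 peptide at 25 nM; detection used donor plus acceptor beads, 10 µg/mL apiece, read by AlphaScreen after 30 min at room temperature.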
Numbers without * were called inactive; i = inactive; u = inconclusive; x = no result given; [ ] = another dose, or the depositor's remark. The list is not random: actives were taken first. Their share in the collection is about 21%. Unless noted, calls come from the whole dose curve; as a rule, active = well fitted curve in the direction sought with a large enough effect; inconclusive = small, poorly fitted or top-dose-only effect, or another doubt; inactive = no such curve, though single readings can be large; an effect the other way counts as inactive or inconclusive.

SMILES	HCV inhibitor	Cycloheximide cs	Shiga inhibitor	Pf growth 96h	Pf growth 48h	AMA1-RON2 inh
CC1(C)CC(=O)c2c(O)cc(OCc3ccc(Br)cc3)cc2O1	-13.2%	48.6*	69.6*	75.4%	x	23.9%
CCOC(=O)CNC(=O)C1CCN(S(=O)(=O)c2ccc(-c3nn[nH]n3)cc2)CC1	-1.7%	7.4	-4.5	56.9%	-11.7%	1.8%
O=C(NCc1ccco1)c1cc(-c2ccc(F)cc2)on1	8.8%	58.7*	91.7*	u	48.8%	-2.2%
CCN1CCN(c2cc(C)c3cc(NC(=O)CCC(=O)N4CCN(c5ccccc5)CC4)ccc3n2)CC1	u	11.2	-5.9	77.4%	u	0.5%
CC(Sc1nncn1C)C(=O)Nc1ccc2ccccc2c1 (stereo not given)	2.6%	x	x	34.8%	26.9%	-8.8%
CN1CCN(CCCC(=O)c2ccc(F)cc2)CC1	5.5%	-1.1	-8.7	u	26.1%	-6.4%
Cc1ccc(NC(=O)Cc2ccccc2F)cc1S(=O)(=O)N1CCCCCC1	11.2µM*	x	x	u	u	4.8%
COc1cccc(/C=N/Nc2ncnc3c2[nH]c2ccc(C)cc23)c1OC	-19.7%	0.5	23.1	u	u	-20.6%
Cc1ccc(OCc2nnn(CC(=O)NS(=O)(=O)c3c(C)noc3C)c2-c2ccccc2)cc1	x	x	x	x	x	-11.9%
COc1ccc(OC)c(C2CC(c3c(-c4ccccc4)c4cc(Cl)ccc4[nH]c3=O)=NN2S(C)(=O)=O)c1 (stereo not given)	-14.3%	4.5	14.4	2.08µM*	9.28µM*	5.0%
CCOc1ccc(C(C(=O)NC2CCCCC2)N(C(=O)Cc2cccs2)c2ccc(-n3cnnn3)c(OC)c2)cc1 (stereo not given)	-6.1%	-3.8	-13.0	7.38µM*	10.4µM*	-8.3%[11.6 µM]
CCN(C[C@H]1N[C@@](CC)(C(=O)OC)[C@H]2C(=O)N(C)C(=O)[C@@H]12)C(=O)c1ccc(C(C)(C)C)cc1	-4.0%	x	x	x	x	0.7%
O=C(CCN1CCc2ccccc2C(c2ccccc2)C1)c1ccc2c(c1)OCCO2 (stereo not given)	u	19.0*	25.0	-9.2%	x	-13.9%
CCC1CCCCN1CCCNC(=O)c1ccc2c(=O)n(Cc3ccc(OC)cc3)c(=O)[nH]c2c1 (stereo not given)	14.1µM*	-6.3	-6.0	u	x	-7.1%
COC(=O)c1ccccc1NC(=O)CN(c1c(C)cccc1C)S(C)(=O)=O	11.8%	-0.8	22.1	u	271.3%	10.0%
c1cncc(C2SCCCS2)c1	x	x	x	x	x	-8.0%
CN(C)c1ccc(-c2c(-c3ccc4c(c3)OCO4)noc2-c2ccsc2)cn1	6.2%	28.1*	40.1*	-12.3%	u	-11.9%
CCC(=O)Nc1ccccc1	u	-2.8	-2.8	71.0%	37.0%	8.4%
Cc1[nH]c2ccccc2c1/C=N/Nc1ccccc1[N+](=O)[O-]	u	37.4*	86.2*	-36.2%[5.75 µM]	u	31.6µM*
Cc1cc(N2CCOCC2)nc2ccc(NC(=O)CCC(=O)N3CCN(c4cccc(C(F)(F)F)c4)CC3)cc12	11.2µM*	27.8*	66.7*	0.2%	4.65µM*	5.5%
O=C(NCCn1cc(SCc2ccc(F)cc2)c2ccccc21)c1c(F)cccc1F	u	14.1*	25.2	u	u	7.2%
O=C(CCN1C(=O)C2C3CC(C(Br)C3Br)C2C1=O)OCC(=O)c1cccc([N+](=O)[O-])c1 (stereo not given)	-4.7%	-2.2	-8.0	38.6%	22.0%	-0.1%
Cc1coc2c1c(C)cc1oc(=O)c(CC(=O)NCCCCCC(=O)O)c(C)c12	3.6%	-2.4	-5.0	5.4%	2.4%	3.8%
COC(=O)C1=CO[C@@H](C)[C@@H]2CN3CCc4c([nH]c5ccccc45)[C@@H]3C[C@H]12	x	-1.8	23.1	x	x	x
C[C@@H]1COc2cccc(N3CCSCC3)c2S(=O)(=O)N1	x	x	x	x	x	1.5%
SMILES	HCV inhibitor	Cycloheximide cs	Shiga inhibitor	Pf growth 96h	Pf growth 48h	AMA1-RON2 inh
CC(=O)Nc1nc2c(s1)C(=O)NCCC2	10.7%	-0.5	-10.9	78.0%	14.8%	-6.4%
Cc1nnc(SC(C)C(=O)Nc2ccc(N3CCOCC3)cc2)n1Cc1ccccc1 (stereo not given)	u	x	x	26.3%	3.4%	-21.8%
Cn1c(CNC(=O)c2cccs2)nnc1SCC(=O)Nc1ccc(Cl)cc1	-5.2%	-2.2	4.7	u	11.7µM*	8.8%
N#Cc1nc(Cc2cccc3ccccc23)oc1N1CCOCC1	-13.9%	-2.5	-2.4	2.08µM*	u	-20.1%
O=C(Cc1ncc(C(F)(F)F)cc1Cl)NCc1ccco1	-7.0%	1.6	-7.5	38.4%	369.0%	12.4%
COC(=O)c1cc(-c2c(-c3ccc4c(c3)OCO4)noc2-c2ccsc2)cc([N+](=O)[O-])c1	44.4%	24.6*	30.4	u	0.0%	25.7%
COc1ccc(-n2nc(C(=O)NCC(=O)N3CC(C)CC(C)C3)c3ccccc3c2=O)c(OC)c1 (stereo not given)	-2.3%	7.0	-7.9	14.8%	2.08µM*	-7.7%
CCCCN(C)S(=O)(=O)c1cc(Br)cc2c1N(C(=O)C1CC1)CC2	u	4.3	-10.1	u	4.65µM*	-1.4%
O=C(O)COc1ccc(/C=C/c2nc(-c3ccccc3O)n[nH]2)cc1	16.5%	6.7	x	-2.4%	78.1%	101.7%
COc1cccc(C=NNc2ccc([N+](=O)[O-])cn2)c1OC	4.7%	x	x	x	x	8.5%
Cc1ccccc1OCC(=O)OCC(=O)Nc1cc(S(=O)(=O)N2CCCCC2)ccc1Cl	-10.5%[8.37 µM]	x	x	10.3%	-19.2%	-4.5%
COc1cccc(/C=N/Nc2ncnc(N)c2[N+](=O)[O-])c1OC	-11.6%	34.9*	72.7*	x	174.9%	3.2%
FC(F)(F)c1cnc(NNC(=S)Nc2ccc(Cl)cc2)c(Cl)c1	u	13.3	-3.5	7.38µM*	u	12.8%
CCCCCCCNC(=O)C1(CC2CC(c3ccc(Cl)cc3)=NO2)CCN(C(=O)C2CCCC2)CC1 (stereo not given)	30.0%	-1.1	-10.0	9.28µM*	-29.3%	5.4%
OC12CCCCC1C(c1ccc3c(c1)OCO3)N(Cc1ccc(F)cc1)CC2 (stereo not given)	-20.3%	-2.3	23.7	9.28µM*	13.1µM*	-9.1%
CO/N=C/CC(=O)c1ccc([N+](=O)[O-])c(CS(=O)(=O)c2ccc(Cl)cc2)c1	u	2.1	2.1	u	14.7µM*	2.4%
CC(=O)c1sc(-c2ccccc2)nc1C	12.3%	34.9*	43.5	-153.0%[5.75 µM]	20.0%[5.75 µM]	0.0%
